Data published in PubChem BioAssay (Tox21).
The source made the active and inactive calls. Where a call stands in place of a potency, no number is given. The call rests on the fitted dose curve; in most records, active means well fitted activation curve with a large enough effect in the repeat runs; inconclusive means weak or mixed curves; inactive means flat fitted curve, though single readings scatter.

Each molecule was assayed against Androgen receptor (Homo sapiens) (UniProt P10275) (assay: qHTS assay to identify small molecule agonists of the androgen receptor (AR) signaling pathway using the MDA cell line (AID 743040; further: nearly all actives have a fitted effect of over 20% in size)). Settings: MDA-kb2 AR-luc cells, MMTV luciferase, 16 h; series mostly up to 70.3 µM.
Chain of Androgen receptor (Homo sapiens) (P10275 whole entry, looked up): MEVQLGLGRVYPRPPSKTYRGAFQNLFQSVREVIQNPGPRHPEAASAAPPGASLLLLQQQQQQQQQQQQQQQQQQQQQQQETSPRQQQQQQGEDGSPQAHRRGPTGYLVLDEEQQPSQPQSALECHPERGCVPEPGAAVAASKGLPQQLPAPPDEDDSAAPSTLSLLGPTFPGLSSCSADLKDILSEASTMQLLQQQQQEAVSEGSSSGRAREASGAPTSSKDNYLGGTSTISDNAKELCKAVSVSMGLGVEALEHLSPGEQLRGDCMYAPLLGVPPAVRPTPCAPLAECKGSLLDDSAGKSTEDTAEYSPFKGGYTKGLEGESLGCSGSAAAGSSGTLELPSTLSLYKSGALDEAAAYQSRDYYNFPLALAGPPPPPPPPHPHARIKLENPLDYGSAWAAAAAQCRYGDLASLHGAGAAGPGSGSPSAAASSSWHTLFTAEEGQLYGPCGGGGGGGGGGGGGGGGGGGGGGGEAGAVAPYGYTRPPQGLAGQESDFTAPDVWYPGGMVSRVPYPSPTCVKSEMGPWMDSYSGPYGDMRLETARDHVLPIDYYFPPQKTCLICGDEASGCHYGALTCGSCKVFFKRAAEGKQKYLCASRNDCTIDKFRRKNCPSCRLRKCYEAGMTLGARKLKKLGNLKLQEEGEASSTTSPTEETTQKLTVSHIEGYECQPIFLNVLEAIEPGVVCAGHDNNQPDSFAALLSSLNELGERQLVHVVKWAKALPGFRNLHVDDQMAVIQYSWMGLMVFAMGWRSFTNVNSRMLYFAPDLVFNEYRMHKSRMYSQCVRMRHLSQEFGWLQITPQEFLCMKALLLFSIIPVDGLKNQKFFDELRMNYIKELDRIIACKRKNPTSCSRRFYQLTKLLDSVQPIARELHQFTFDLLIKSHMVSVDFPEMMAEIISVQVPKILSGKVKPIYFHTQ
Text: National Center for Advancing Translational Sciences [NCATS]
NIH Chemical Genomics Center [NCGC]
U.S. Environmental Protection Agency [EPA]
National Institutes of Environmental Health Sciences [NIEHS]
National Toxicology Program [NTP]
U.S. Food and Drug Administration [FDA]
Androgen receptor (AR), a nuclear hormone receptor, plays a critical role in AR-dependent prostate cancer and other androgen related diseases. Endocrine disrupting chemicals (EDCs) and their interactions with steroid hormone receptors like AR may cause disruption of normal endocrine function as well as interfere with metabolic homeostasis, reproduction, developmental and behavioral functions. To identify the compounds that activate AR signaling, MDA-kb2 AR-luc cell line (from ATCC, deposited by Wilson et al.) was used to screen the Tox21 10K compound library. MDA-kb2 AR-luc cell line is human breast carcinoma cell line that was stably transfected with a luciferase reporter gene under control of the MMTV promoter containing response elements for both androgen receptor (AR) and glucocorticoid receptor (GR).
Tox21 Assay Protocol Summary:
MDA-kb2 AR-luc cells were dispensed at 3,000 cells/5 uL/well of culture medium into white wall/solid-bottom 1536-well plates using a Multidrop Combi (ThermoFisher Scientific, Waltham, MA) dispenser. After the assay plates were incubated at 37C and 0% CO2 for 5 h, 23 nL of compounds dissolved in DMSO, positive controls or DMSO only was transferred to the assay plate by a Pintool station (Kalypsys, San Diego, CA). The plates were incubated at 37C and 0% CO2 for 16 h. Then 4 uL of ONE-Glo reagent (Promega, Madison, WI) was added to each plate using a Bioraptr Flying Reagent Dispenser (FRD) workstation (Beckman Coulter, Indianapolis, IN, USA) and luminescence was quantified on a ViewLux (PerkinElmer, Shelton, CT) plate reader after 30 min incubation at room temperature.
CCCCCCCC/C=C/CCCCCCCC1=NCCN1CCO was tested, and the Potency was “inactive”. With CSc1ccc(/C=C2/C(C)=C(CC(=O)O)c3cc(F)ccc32)cc1 the Potency was “inactive”. In the case of CC[C@H](c1ccc(O)cc1)[C@@H](CC)c1ccc(O)cc1, the Potency was “inactive”. CCCCCCCCCCCCCC[P+](CCCC)(CCCC)CCCC (tested in a mixture with another compound) was tested, and the Potency was “inactive”. With CCCCCCCCNC(C)C(O)c1ccc(SC(C)C)cc1 (stereo not given) the Potency was “inactive”. For CCC(C)Nc1ccc(NC(C)CC)cc1 (stereo not given), the Potency was “inactive”. O=C(c1ccc(O)cc1O)c1ccc(O)cc1O was tested, and the Potency was “inactive”. Nc1ccc(N)c2ccccc12 was tested, and the Potency was “inactive”. With Cc1c(C)c2c(c(C)c1O)CCC(C)(COc1ccc(CC3SC(=O)NC3=O)cc1)O2 (stereo not given) the Potency was “inactive”. With ON=C1CCCC1 the Potency was “inactive”. For Cc1cc(O)c(C(C)(C)C)cc1C(C)(C)C, the Potency was “inactive”. CCc1cc(Cc2cc(CC)cc(C(C)(C)C)c2O)c(O)c(C(C)(C)C)c1 was tested, and the Potency was “inactive”. With CCCCN(CCCC)c1ccc(C(=O)c2ccccc2C(=O)O)c(O)c1 the Potency was “inactive”. With Cc1cc(O)c2ccccc2c1O the Potency was “inactive”. For [Cl][Bi]([Cl])([c]1ccccc1)([c]1ccccc1)[c]1ccccc1, the Potency was “inactive”. With CCCCCCCCS(=O)C(C)Cc1ccc2c(c1)OCO2 (stereo not given) the Potency was “inactive”. With OCc1c[nH]c2ccccc12 the Potency was “inactive”. For Cc1cc(O)c(C(C)(C)C)cc1Sc1cc(C(C)(C)C)c(O)cc1C, the Potency was “inactive”. Cc1cc(CCN2CCN(c3nsc4ccccc34)CC2)cc2c1NC(=O)CC2(C)C was tested, and the Potency was “inactive”. CC(C)=CCOc1ccc(/C=C/C(=O)c2ccc(OCC=C(C)C)cc2OCC(=O)O)cc1 was tested, and the Potency was “inactive”. For C=CC(=O)OCC(CO)(COC(=O)C=C)COC(=O)C=C, the Potency was “inactive”. With Cc1ccc(O)c2ncccc12 the Potency was “inactive”. O=C1C=CC(=O)N1 was tested, and the Potency was “inactive”. For O=C(Nc1cccc([N+](=O)[O-])c1)c1cc2ccccc2cc1O, the Potency was “inactive”. For CCCCCCCCCCCCCCCCCC[N+](C)(C)Cc1ccccc1, the Potency was “inactive”. CN(C)c1ccc(C2(c3ccc(N(C)C)cc3)OC(=O)c3cc(N(C)C)ccc32)cc1 was tested, and the Potency was “inactive”. In the case of O=C(OCC1CO1)C1CCCCC1C(=O)OCC1CO1 (stereo not given), the Potency was “inactive”. In the case of O=C1c2c(O)ccc(Nc3ccc(CCO)cc3)c2C(=O)c2c([N+](=O)[O-])ccc(O)c21, the Potency was “inactive”. Nc1ccc2c3c(cccc13)-c1ccccc1-2 was tested, and the Potency was “inactive”. CC(C)(C)CC(C)(C)c1ccc(O)c(Cc2ccc(Cl)cc2Cl)c1 was tested, and the Potency was “inactive”. For CCOC(=O)c1nc(C(Cl)(Cl)Cl)n(-c2ccc(Cl)cc2Cl)n1, the Potency was “inactive”. In the case of CC(C)C(C)(C)C(C)(C)C(C)(C)S, the Potency was “inactive”. COc1cc(-c2nc(NC(=O)c3cc4cc(C)cc(C)c4n3CC(=O)O)sc2CCC2CCCCC2)c(OC)cc1Cl was tested, and the Potency was “inactive”. C[C@H]1[C@H]2CC[C@H]3[C@@H]4CC=C5C[C@@H](N(C)C)CC[C@]5(C)[C@H]4CC[C@]23CN1C was tested, and the Potency was “inactive”. In the case of O=C1CCCc2c1cc1ccc3cccc4ccc2c1c34, the Potency was “inactive”. In the case of O=C(O)c1ccc(Cl)c(Cl)c1, the Potency was “inactive”. NNC(=O)c1cccc(C(=O)NN)c1 was tested, and the Potency was “inactive”. C[n+]1cc2c3c(ccc2c2ccc4cc5c(cc4c21)OCO5)OCO3 was tested, and the Potency was “inactive”. Clc1ccc2cc3ccccc3cc2c1 was tested, and the Potency was “inactive”. With CC1=NC(C)OC1C (stereo not given) the Potency was “inactive”.
